Experimental data published in PubChem BioAssay (NCI).
About 83,000 compounds went through this panel and 20% of them were active in at least one assay; those are over-represented in the sample as a whole.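 Growth was measured after 48 h exposure to one concentration of compound in 96-well plates. Values under 10 count as active.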 Unmarked numbers belong to inactive results. Active and inactive are the calls of the source.

How the values were obtained:
Experiment in all cases: NCI-60 one-dose screen, 48 h (100 = growth as untreated, 0 = no growth, -100 = all killed)
Conditions in all cases: 10 µM unless noted
HCT-15 colon = tested on: HCT-15 colon
HT29 colon = tested on: HT29 colon
SNB-75 CNS = tested on: SNB-75 CNS
SNB-19 CNS = tested on: SNB-19 CNS
U251 CNS = tested on: U251 CNS
PC-3 prostate = tested on: PC-3 prostate
SK-MEL-5 melanoma = tested on: SK-MEL-5 melanoma
UACC-62 melanoma = tested on: UACC-62 melanoma
LOX IMVI melanoma = tested on: LOX IMVI melanoma
SK-MEL-28 melanoma = tested on: SK-MEL-28 melanoma
SK-MEL-2 melanoma = tested on: SK-MEL-2 melanoma
EKVX NSCLC = tested on: EKVX NSCLC
SN12C renal = tested on: SN12C renal
UO-31 renal = tested on: UO-31 renal
TK-10 renal = tested on: TK-10 renal
ACHN renal = tested on: ACHN renal
A498 renal = tested on: A498 renal
CCRF-CEM leukemia = tested on: CCRF-CEM leukemia
MOLT-4 leukemia = tested on: MOLT-4 leukemia
CAKI-1 renal = tested on: CAKI-1 renal

In the case of `COc1ccc(C2=NN(C(=O)c3cc(OC)c(OC)c(OC)c3)C(c3ccc(N(C)C)cc3)C2)cc1` (configuration not stated), the growth (HCT-15 colon) is reported as 10.6%, the growth (HT29 colon) is reported as 19.1% and the growth (SNB-75 CNS) is reported as 18.1%. For the same compound, the growth (SNB-19 CNS) was 37.6%, the growth (U251 CNS) was 15.6% and the growth (PC-3 prostate) was 20.6%. For the same compound, the growth (SK-MEL-5 melanoma) was 5.24% (active), the growth (UACC-62 melanoma) was 15.6% and the growth (LOX IMVI melanoma) was 28.9%. The growth (SK-MEL-28 melanoma) was 56.3%, the growth (SK-MEL-2 melanoma) was 66.5% and the growth (EKVX NSCLC) was 35.6%. For the same compound, the growth (SN12C renal) was 31.3%, the growth (UO-31 renal) was 19.4% and the growth (TK-10 renal) was 56.5%. For the same compound, the growth (ACHN renal) was 25.8%, the growth (A498 renal) was -1.92% (active) and the growth (CCRF-CEM leukemia) was 26.7%. The growth (MOLT-4 leukemia) was 18.9%.

`COc1ccc2c(c1)c(-c1nc(-c3cn(C)c4ncccc34)cs1)cn2CCO` showed a growth (HCT-15 colon) of 61.1%, a growth (HT29 colon) of 75.3% and a growth (SNB-75 CNS) of 91.3%. The growth (SNB-19 CNS) was 90.2%, the growth (U251 CNS) was 78.5% and the growth (PC-3 prostate) was 69.1%. It also gave a growth (SK-MEL-5 melanoma) of 74.2%, a growth (UACC-62 melanoma) of 80.4% and a growth (LOX IMVI melanoma) of 59.3%. For the same compound, the growth (SK-MEL-28 melanoma) was 86%, the growth (SK-MEL-2 melanoma) was 93% and the growth (EKVX NSCLC) was 67.5%. For the same compound, the growth (SN12C renal) was 86.1%, the growth (UO-31 renal) was 67.7% and the growth (ACHN renal) was 72.1%. The growth (CAKI-1 renal) was 88.7%, the growth (A498 renal) was 49.3% and the growth (CCRF-CEM leukemia) was 43.3%. The growth (MOLT-4 leukemia) was 58.2%.

In the case of `CN1CCN(CCCOC(=O)c2c3c(n4ccccc24)C(=O)c2ncccc2C3=O)CC1`, the growth (HCT-15 colon) is reported as -39.1% (active), the growth (HT29 colon) is reported as -32.3% (active) and the growth (SNB-75 CNS) is reported as -88.7% (active). For the same compound, the growth (SNB-19 CNS) was 1.8% (active), the growth (U251 CNS) was -31.7% (active) and the growth (PC-3 prostate) was 17.6%. The growth (SK-MEL-5 melanoma) was -98% (active), the growth (UACC-62 melanoma) was -48.8% (active) and the growth (LOX IMVI melanoma) was -60.9% (active). The growth (SK-MEL-28 melanoma) was 12.5%, the growth (SK-MEL-2 melanoma) was -52.7% (active) and the growth (EKVX NSCLC) was 37.7%. The growth (SN12C renal) was -66.3% (active), the growth (UO-31 renal) was -80.9% (active) and the growth (TK-10 renal) was 3.81% (active). The growth (ACHN renal) was -53.6% (active), the growth (A498 renal) was 38.3% and the growth (CCRF-CEM leukemia) was -16.3% (active). The growth (MOLT-4 leukemia) was -2.53% (active).

In the case of `C#CC#CC#CC#CC#CC#CC#CC#CC[C@H]1OC[C@H](COC(=O)O[C@@H](C(=O)O[C@H]2C[C@@]3(O)[C@@H](OC(=O)c4ccccc4)[C@@H]4[C@]5(OC(C)=O)CO[C@@H]5C[C@H](O)[C@@]4(C)C(=O)[C@H](OC(C)=O)C(=C2C)C3(C)C)[C@@H](NC(=O)c2ccccc2)c2ccccc2)O1`, the growth (HCT-15 colon) is reported as 99.5%, the growth (HT29 colon) is reported as 8.74% (active) and the growth (SNB-75 CNS) is reported as 37.6%. The growth (SNB-19 CNS) was 50.3%, the growth (U251 CNS) was 37.8% and the growth (PC-3 prostate) was 32.7%. The growth (SK-MEL-5 melanoma) was 60.5%, the growth (UACC-62 melanoma) was 46.2% and the growth (LOX IMVI melanoma) was 39.7%. The growth (SK-MEL-28 melanoma) was 52.1%, the growth (SK-MEL-2 melanoma) was 73.9% and the growth (EKVX NSCLC) was 74.5%. For the same compound, the growth (SN12C renal) was 46.5%, the growth (UO-31 renal) was 100% and the growth (ACHN renal) was 87.6%. For the same compound, the growth (CAKI-1 renal) was 77.1%, the growth (A498 renal) was 50.2% and the growth (CCRF-CEM leukemia) was 26.7%. For the same compound, the growth (MOLT-4 leukemia) was 43.3%.

In the case of `CC[C@H](Nc1nc(N)nc(C)c1C#N)c1nc2cccc(NCCCCCC(=O)NO)c2c(=O)n1-c1ccccc1`, the growth (HCT-15 colon) is reported as 78.7%, the growth (HT29 colon) is reported as 79.2% and the growth (SNB-75 CNS) is reported as 5.55% (active). It also gave a growth (SNB-19 CNS) of 71%, a growth (U251 CNS) of 61.3% and a growth (PC-3 prostate) of 45.1%. For the same compound, the growth (SK-MEL-5 melanoma) was 49.7%, the growth (UACC-62 melanoma) was 15.7% and the growth (LOX IMVI melanoma) was 66.5%. It also gave a growth (SK-MEL-28 melanoma) of 45.8%, a growth (SK-MEL-2 melanoma) of 76.1% and a growth (EKVX NSCLC) of 75%. The growth (SN12C renal) was 46.3%, the growth (UO-31 renal) was 30.1% and the growth (ACHN renal) was 51.9%. The growth (CAKI-1 renal) was 35.9%, the growth (A498 renal) was -29.5% (active) and the growth (CCRF-CEM leukemia) was 43.3%. It also gave a growth (MOLT-4 leukemia) of 30.7%.

With `Cn1ccnc1C(=O)/C=C/c1ccc(C(=O)Nc2ccc(F)cc2)cc1` the growth (HCT-15 colon) was 0.589% (active), the growth (HT29 colon) was 9.78% (active) and the growth (SNB-75 CNS) was 33%. For the same compound, the growth (SNB-19 CNS) was 24.4%, the growth (U251 CNS) was 1.92% (active) and the growth (PC-3 prostate) was 22.2%. The growth (SK-MEL-5 melanoma) was 8.1% (active), the growth (UACC-62 melanoma) was 35.6% and the growth (LOX IMVI melanoma) was -59.7% (active). It also gave a growth (SK-MEL-28 melanoma) of 60.9%, a growth (SK-MEL-2 melanoma) of 74.6% and a growth (EKVX NSCLC) of 26.6%. The growth (SN12C renal) was 14.3%, the growth (UO-31 renal) was -14.2% (active) and the growth (ACHN renal) was -49.9% (active). The growth (CAKI-1 renal) was 28.9%, the growth (A498 renal) was -9.36% (active) and the growth (CCRF-CEM leukemia) was 2.27% (active). For the same compound, the growth (MOLT-4 leukemia) was 7.92% (active).

With `COc1ccc2cc(Cn3cc[n+](Cc4ccc5ccccc5c4)c3)ccc2c1` the growth (HCT-15 colon) was 95.7%, the growth (HT29 colon) was -33.5% (active) and the growth (SNB-75 CNS) was 18.9%. The growth (SNB-19 CNS) was 31.6%, the growth (U251 CNS) was 16.1% and the growth (PC-3 prostate) was 19%. For the same compound, the growth (SK-MEL-5 melanoma) was -24% (active), the growth (UACC-62 melanoma) was 15.2% and the growth (LOX IMVI melanoma) was 28.4%. The growth (SK-MEL-28 melanoma) was 11.7%, the growth (SK-MEL-2 melanoma) was -15.8% (active) and the growth (EKVX NSCLC) was 50.5%. The growth (SN12C renal) was 16.9%, the growth (UO-31 renal) was 84.4% and the growth (TK-10 renal) was 9.68% (active). The growth (ACHN renal) was 98.8%, the growth (A498 renal) was 74.7% and the growth (CCRF-CEM leukemia) was 20.2%. For the same compound, the growth (MOLT-4 leukemia) was 17.2%.

With `COc1cc2c3c(n(CCCCNCCCn4c5c(c6cc(OC)c(OC)cc6c4=O)C(=O)c4cc6c(cc4-5)OCO6)c(=O)c2cc1OC)-c1cc2c(cc1C3=O)OCO2` the growth (HCT-15 colon) was 99.6%, the growth (HT29 colon) was 93.3% and the growth (SNB-75 CNS) was 91%. The growth (SNB-19 CNS) was 102%, the growth (U251 CNS) was 91.6% and the growth (PC-3 prostate) was 93%. It also gave a growth (SK-MEL-5 melanoma) of 102%, a growth (UACC-62 melanoma) of 96.8% and a growth (LOX IMVI melanoma) of 95.2%. The growth (SK-MEL-28 melanoma) was 109%, the growth (SK-MEL-2 melanoma) was 114% and the growth (EKVX NSCLC) was 90.3%. For the same compound, the growth (SN12C renal) was 102%, the growth (UO-31 renal) was 84.1% and the growth (TK-10 renal) was 100%. It also gave a growth (ACHN renal) of 95%, a growth (A498 renal) of 103% and a growth (CCRF-CEM leukemia) of 101%. For the same compound, the growth (MOLT-4 leukemia) was 96.5%.
